From PubChem BioAssay
Active and inactive are the calls of the source. Unless noted, the rule behind the calls is not given here.

Columns and labels:
[1] = system: Wnt5a (protein binding on small-molecule microarray); experiment: Wnt5a binders on small-molecule microarray, primary screen, biophysical, 635/667 nm fluorescence (AID 1142); details: 635 nm fluorescence, higher = more signal;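 note: fluorescence read at 667 nm with signal to noise per printed feature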
[2] = cell viability in Huh7 cells, primary screen, cytotoxicity control for HCV replication inhibitor project, CellTiter-Glo luminescence, basal, 48 h (AID 1143); details: Huh7 HCV replicon, higher = more signal, called active from +8 up or from −8 down;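 note: Huh7 hepatoma cells carrying a hepatitis C replication reporter with no stimulus; test concentration not given here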
[3] = P. aeruginosa biofilm formation inhibitors, primary screen, PAO1 strain, BacTiter-Glo luminescence, LB-PBS (AID 1144); details: 12 h, higher = more signal
[4] = CREB reporter modulators without forskolin, primary screen, cell-based, PC12, CRE-LacZ reporter, unstimulated (AID 1145); details: no forskolin, luminescence, 4.5 h, higher = more signal, called active from +8 up or from −8 down
[5] = CREB reporter modulators under forskolin, primary screen, cell-based, PC12, CRE-LacZ reporter, forskolin-stimulated (AID 1146); details: luminescence, 4.5 h, higher = more signal, called active from +8 up or from −8 down;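 note: PC12 cells with 6xCRE LacZ reporter stimulated by forskolin 10 µM; beta-galactosidase reporter signal reflecting CREB driven transcription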
[6] = target: Streptavidin (Streptomyces avidinii) (UniProt P22629); experiment: streptavidin binders on small-molecule microarray, primary screen, artefact control for SMM compound annotation, biophysical, 635/667 nm fluorescence (AID 1147); details: streptavidin binding, higher = more signal;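 note: signal reflects streptavidin binding to arrayed compounds as a control protein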
Streptavidin (Streptomyces avidinii), sequence (P22629 whole entry, looked up): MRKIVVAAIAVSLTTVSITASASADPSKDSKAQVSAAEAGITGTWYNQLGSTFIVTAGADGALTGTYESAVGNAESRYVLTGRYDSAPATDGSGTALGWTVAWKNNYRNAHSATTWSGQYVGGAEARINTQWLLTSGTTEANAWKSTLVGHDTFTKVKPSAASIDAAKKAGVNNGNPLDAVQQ

[7] = small-molecule binders of probe aInhba, primary screen, biochemical, small-molecule microarray, 635/667 nm fluorescence (AID 1148); details: higher = more signal;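 note: score merges 667nm spot fluorescence with signal-to-noise for antibody binding to printed compounds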
Torsin-1A (Homo sapiens) [8] = target: Torsin-1A (Homo sapiens) (UniProt O14656); experiment: torsin A binders from cell lysate, primary screen, small-molecule microarray, wild-type, 635/667 nm (AID 1149); details: COS7 hTOR1A-WT lysate, 635 nm fluorescence, higher = more signal
Torsin-1A (Homo sapiens), sequence (O14656 whole entry, looked up): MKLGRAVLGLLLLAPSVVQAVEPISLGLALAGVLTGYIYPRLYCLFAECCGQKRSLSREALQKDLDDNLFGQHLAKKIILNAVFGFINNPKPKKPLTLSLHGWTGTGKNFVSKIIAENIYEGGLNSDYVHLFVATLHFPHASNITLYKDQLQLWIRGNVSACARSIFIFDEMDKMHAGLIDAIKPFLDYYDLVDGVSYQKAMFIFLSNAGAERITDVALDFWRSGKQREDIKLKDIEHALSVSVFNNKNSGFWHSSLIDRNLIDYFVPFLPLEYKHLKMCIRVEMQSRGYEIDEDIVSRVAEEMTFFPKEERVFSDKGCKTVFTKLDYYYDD

Torsin-1A (Homo sapiens) [9] = target: Torsin-1A (Homo sapiens) (UniProt O14656); experiment: small-molecule binders of mutant TOR1A in lysate, primary screen, cell lysate, small-molecule microarray, COS7 lysate, 635/667 nm fluorescence (AID 1150); details: COS7 hTOR1A mutant lysate, 635 nm fluorescence, higher = more signal;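 note: score pools 667 nm emission and signal to noise measuring lysate protein binding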
[10] = system: Sonic hedgehog protein (Shh); experiment: small-molecule binders of Shh protein, primary screen, biochemical, small-molecule microarray, 635/667 nm fluorescence (AID 1151); details: small-molecule microarray binding, 635 nm fluorescence; higher = more signal;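 note: Shh protein binding to compounds spotted on small-molecule microarray slides; score combines spot fluorescence intensity with signal-to-noise across triplicate slides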

| Compound | composite z-score [1] | z-score [2] | z-score [3] | z-score [4] | z-score [5] | composite z-score [6] | composite z-score [7] | composite z-score (Torsin-1A (Homo sapiens) [8]) | composite z-score (Torsin-1A (Homo sapiens) [9]) | composite z-score [10] |
| --- | --- | --- | --- | --- | --- | --- | --- | --- | --- | --- |
| O=C1O[C@H](c2ccccc2)[C@H](c2ccccc2)N2[C@H]1[C@@H](C(=O)O)[C@]1(C(=O)Nc3ccccc31)[C@H]2c1ccc(OCCO)cc1 | -0.0515 | 0.234 (inactive) | -0.369 (inactive) | 0.739 (inactive) | 0.727 (inactive) | 1.08 | -0.0468 | 0.658 | -0.283 | 0.98 |
| C=CC[C@]1(C(N)=O)N=C(c2ccc(OCCCO)cc2)O[C@H]1c1ccccc1N=[N+]=[N-] | 0.423 | -1.05 (inactive) | 0.348 (inactive) | 0.432 (inactive) | -1.81 (inactive) | 0.489 | 0.0857 | 0.534 | 1.62 | 0.0211 |
| C=C[C@H](OC)[C@@H](O)c1ccc(OC)c(O)c1 | -0.444 | 0.97 (inactive) | -1.34 (inactive) | 0.222 (inactive) | -0.904 (inactive) | -1.56 | -0.29 | -0.874 | -0.695 | -0.734 |
| COc1ccc([Si](C)(C)[C@H]2[C@H](CC(=O)N(CCO)Cc3ccccc3)O[C@@]3(C(=O)N(c4ccccc4)c4ccccc43)[C@@H]2C)cc1 | 0.318 | -7.96 (inactive) | -0.164 (inactive) | 16.4 (active) | -3.89 (inactive) | 0.862 | -0.0986 | 0.0895 | -0.364 | 1.2 |
| COC(=O)C(CC#Cc1ccc2c(c1)[C@]1(C(=O)N2)[C@H](c2ccc(OCCO)cc2)N2[C@H](c3ccccc3)[C@H](c3ccccc3)OC(=O)[C@H]2[C@@H]1C(N)=O)C(=O)OC | -0.0885 | -2.24 (inactive) | -0.287 (inactive) | -0.0246 (inactive) | 0.0658 (inactive) | 1.42 | -0.0719 | 0.598 | -0.127 | -0.315 |
| COc1c(C)cc(-c2cc3c(c(CCc4ccccc4)n2)[Si](C(C)C)(C(C)C)O[C@H]3c2ccccc2)cc1C | -0.169 | -2.84 (inactive) | -0.0716 (inactive) | -0.272 (inactive) | 0.412 (inactive) | -0.0663 | -0.128 | -1.11 | -0.554 | -0.11 |
| CCCCCCc1nc(-c2ccc(OC)nc2)c(C)c2c1[Si](C(C)C)(C(C)C)OC2 | -0.0701 | -2.75 (inactive) | -1.13 (inactive) | 0.106 (inactive) | -0.556 (inactive) | -0.2 | 0.0536 | 0.397 | -0.57 | 0.417 |
| CN1C(=O)C2C=CC(C(O)COCc3ccccc3)N(Nc3ccc([N+](=O)[O-])cc3[N+](=O)[O-])C2C1=O (stereo not given) | 0.727 | 0.615 (inactive) | -0.73 (inactive) | 1.01 (inactive) | -0.252 (inactive) | -0.387 | 0.0442 | -0.306 | 0.713 | -0.997 |
| CC(C)(C)OC(=O)CC[C@@]1(C(=O)N2CCOCC2)N=C(c2ccc(OCCCO)cc2)O[C@@H]1c1ccccc1CN=[N+]=[N-] | 1.14 | -0.435 (inactive) | -0.202 (inactive) | 0.311 (inactive) | -0.0177 (inactive) | 1.05 | 0.529 | 0.401 | 2.23 | -0.33 |
| C=C1C(=O)C=C2CN(C(=O)c3ccccc3)[C@@](Cc3ccc(F)cc3)(C(=O)OC)[C@@H]12 | 0.272 | -5.23 (inactive) | 1.1 (inactive) | -0.375 (inactive) | -2.15 (inactive) | 1.87 | 0.49 | 0.172 | 0.73 | -0.0536 |
| O=C1NC(=O)C2C1C=CC(C(O)C1CCCCC1)N2Nc1ccccn1 (stereo not given) | 0.0408 | 1.06 (inactive) | -1.42 (inactive) | 0.433 (inactive) | 1.29 (inactive) | -0.15 | -0.0762 | 0.254 | 0.852 | 0.278 |
| CN(C)CCCCNC(=O)[C@H]1C[C@H]2C(=O)N[C@@H](CCCCN(C)C)C(=O)N2[C@H]1c1ccc(O)cc1 | 0.215 | -1.14 (inactive) | -0.889 (inactive) | -1.61 (inactive) | -0.252 (inactive) | 0.165 | -0.206 | 0.464 | 0.282 | 1.29 |
| CC1CC/C=C\[C@H]2OC34C=CCN(C(C)C)C(=O)[C@H]3N(C(C)CO)C(=O)[C@@H]4C2C(=O)O1 (stereo not given in full) | -0.293 | 0.143 (inactive) | -0.657 (inactive) | -1.04 (inactive) | -0.627 (inactive) | -0.447 | 1.09 | 0.0269 | -0.381 | 1.09 |
| CC(C)N1C(=O)[C@@]2(Cc3ccccc31)c1ccccc1C(=O)N(Cc1ccccc1)[C@H]2c1ccc(CO)cc1 | 0.164 | 0.629 (inactive) | 0.0609 (inactive) | -0.114 (inactive) | 0.467 (inactive) | -0.439 | -0.119 | 0.291 | -0.182 | 0.462 |
| [N-]=[N+]=NCc1ccccc1[C@H]1OC(c2ccc(OCCCO)cc2)=N[C@@]1(Cc1ccccc1N=[N+]=[N-])C(N)=O | 0.395 | -1.38 (inactive) | -1.13 (inactive) | 0.0451 (inactive) | -0.697 (inactive) | 1.23 | 0.472 | 1.55 | 0.949 | 0.183 |
| O=C1O[C@@H](c2ccccc2)[C@@H](c2ccccc2)N2[C@@H](c3ccc(OCCO)cc3)[C@]3(C(=O)Nc4ccc(C#CC5=CCCCC5)cc43)[C@@H](C(=O)Nc3nc4ccccc4s3)[C@H]12 | 0.256 | -1.89 (inactive) | -1.2 (inactive) | -0.698 (inactive) | -0.797 (inactive) | 0.549 | -0.145 | -0.0561 | 0.0025 | 1.43 |
| COC(=O)C1=CC(c2ccc(CO)cc2)=CC(C2CC2)N(Cc2cc3c(cc2Br)OCO3)C=C1C(=O)OC (stereo not given) | 0.92 | -3.35 (inactive) | 0.754 (inactive) | -0.904 (inactive) | -0.5 (inactive) | 1.52 | 0.225 | 0.312 | 0.832 | 1.21 |
| CCOC(=O)C[C@H]1[C@H](OC(=O)Cc2ccc3c(c2)OCO3)[C@@H](NC(=O)CC(C)C)c2cc(OCCCO)ccc2N1C(=O)c1ccc2ccccc2n1 | 0.25 | -3.23 (inactive) | 0.0536 (inactive) | 7.92 (inactive) | 0.812 (inactive) | 0.23 | -0.0331 | 0.384 | -0.147 | 0.458 |
| COc1c(C)cc(-c2nc(-c3ccccc3)c3c(c2C)CO[Si]3(C(C)C)C(C)C)cc1C | 0.302 | -0.59 (inactive) | 0.306 (inactive) | 0.54 (inactive) | 0.456 (inactive) | -0.0316 | -0.0604 | -0.0284 | 0.0463 | 0.419 |
| COCCOC(=O)N1C(=O)[C@@]2(c3cc(C#CCNC(N)=O)ccc31)[C@H](C(=O)Nc1nc3ccccc3s1)[C@H]1C(=O)O[C@H](c3ccccc3)[C@H](c3ccccc3)N1[C@@H]2c1ccc(O)cc1 | 0.0623 | 0.284 (inactive) | 0.326 (inactive) | -0.168 (inactive) | -0.227 (inactive) | 0.753 | 0.189 | -0.227 | -0.023 | 0.527 |
| C=CCNC(=O)[C@H]1[C@@H]2C(=O)O[C@@H](c3ccccc3)[C@@H](c3ccccc3)N2[C@@H](c2ccc(OCCO)cc2)[C@]12C(=O)N(C(=O)OCCOC)c1ccc(C#CCNC(N)=O)cc12 | 0.0992 | -0.646 (inactive) | -1.36 (inactive) | -0.618 (inactive) | -0.779 (inactive) | 0.286 | -0.0313 | 0.668 | 0.83 | 0.984 |
| C=CCNC(=O)[C@H]1[C@@H]2C(=O)O[C@@H](c3ccccc3)[C@@H](c3ccccc3)N2[C@@H](c2ccc(OCCO)cc2)[C@]12C(=O)Nc1ccc(C#Cc3ccc(OC)cc3)cc12 | 0.4 | -3.41 (inactive) | -0.832 (inactive) | 0.478 (inactive) | 0.237 (inactive) | 0.918 | 0.165 | 0.44 | 0.471 | 0.974 |
| COCCOC(=O)N1C(=O)[C@@]2(c3cc(C#CCNC(N)=O)ccc31)[C@H](C(N)=O)[C@H]1C(=O)O[C@H](c3ccccc3)[C@H](c3ccccc3)N1[C@@H]2c1ccc(O)cc1 | 0.159 | 0.29 (inactive) | -0.204 (inactive) | 0.619 (inactive) | -0.713 (inactive) | -0.0811 | 0.296 | 0.572 | -0.0113 | 0.0133 |
| C[C@]1(C(=O)NC2CC2)c2ccccc2C(=O)N(Cc2cc(F)cc(C(F)(F)F)c2)[C@H]1c1ccc(CO)cc1 | -0.76 | -2.15 (inactive) | -1.05 (inactive) | 0.764 (inactive) | 0.864 (inactive) | -0.827 | -0.242 | -2.36 | 0.416 | 1.62 |
| CC(C)c1ccc(NN2C(C(O)C3=C[C@H]4C[C@@H](C3)C4(C)C)C=CC3C(=O)N(c4ccccc4)C(=O)C32)cc1 (stereo not given in full) | 0.747 | -0.005 (inactive) | -0.335 (inactive) | 0.443 (inactive) | 0.551 (inactive) | 1.56 | 0.234 | 0.281 | 0.562 | -0.0766 |
| COC(=O)[C@@]1(Cc2ccc(F)cc2)[C@H]2c3cc(C(=O)N4CCCC4)n(C[C@H](O)CO)c3C[C@H]2CN1C(=O)c1ccccc1 | 0.943 | 0.0849 (inactive) | 0.339 (inactive) | 0.0075 (inactive) | -0.101 (inactive) | 1.12 | 0.674 | 0.0277 | 0.332 | -0.545 |
